This is an account of results in paper PMC5540273 (PLoS ONE, 2017).

Molecules are shown by their SMILES.
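Also: KINOMEscan kinase panel screen.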

This experiment deals with MAP3K4. The following applies: concentration: 1 μM, replicates: in singlicate; n = 1.
For the compound `Cl.c1ccc(-c2ccc3c(Nc4ccc5[nH]ncc5c4)ccnc3c2)nc1` [GW440137], the “%Inh” value was determined as 4%.

On to `COc1cc(Nc2ncc3c(C)nc(-c4cc5ccccc5[nH]4)n3n2)cc(OC)c1OC` [GW869516], for which the “%Inh” value is 52%. The value for `COC(=O)Nc1nc2ccc(Oc3ccc(NC(=O)Nc4cc(C(F)(F)F)ccc4F)cc3)cc2n1C.Cl` [GW692089] was 0%. The same measure for `Nc1n[nH]c2cnc(-c3ccccc3)cc12` [SB-642124]: 23%; for `COc1cc(Nc2nccc(N3CCC(NC(=O)Nc4cccc(C(C)=O)c4)C3)n2)cc(OC)c1OC` (stereo not shown) [GSK1379753]: 0%; for `O=C(NC1CCN(c2ccnc(Nc3ccc(F)cc3)n2)C1)c1cc2ccccc2s1` (stereo not shown) [GSK1379716]: 0%. The same measure for `c1ccc(-c2cnc3nccnn23)cc1` [AH20685]: 21%.

As to `Nc1ncnc2c1nc(-c1ccccc1)n2-c1ccccc1` [SKF-97293], the “%Inh” value came to 35%. The same measure for `CN(C)Cc1ccc(-c2ccc3c(Nc4ccc(Oc5ccccn5)cc4)ccnc3c2)o1` [GW567148]: 0%; for `COc1cc(Nc2nccc(N3CCC(NC(=O)c4cc5ccccc5s4)C3)n2)cc(OC)c1OC` (stereo not shown) [GSK1379760]: 16%.

On to `Cl.Cl.NCC(NCc1ccc(-c2ccnc3[nH]ccc23)s1)c1ccccc1` (stereo not shown) [GSK1321565], for which the “%Inh” value was found to be 0%. Consider `Cl.NC(=O)c1cccc(Nc2nccc(Nc3ccc(Oc4c(Cl)cccc4Cl)c(Cl)c3)n2)c1` [GW659009], for which the “%Inh” value turned out to be 0%. The same measure for `O=C(Nc1ccccc1F)NC1CCN(c2ccnc(Nc3ccc(F)cc3)n2)CC1` [GSK1379800]: 0%.
